The source made the active and inactive calls. Unless noted, the rule behind the calls is not given here.
Columns and labels:
[1] = anti-His antibody binders, primary screen, artefact control for SMM control protein annotation, biochemical, small-molecule microarray, 635 nm fluorescence (AID 1128); details: anti-His Alexa647 antibody binding, higher = more signal;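 note: score merges feature fluorescence with signal-to-noise for each printed compound spot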
[2] = tested on: Human papillomavirus type 1a E7 protein (residues 1-88); experiment: HPV1a E7 small-molecule binders, primary screen, biochemical, small-molecule microarray, residues 1-88, 635 nm (AID 1129); details: small-molecule microarray binding, fluorescence 635 nm; higher = more signal
[3] = target: Focal adhesion kinase 1 (Homo sapiens) (UniProt Q05397); experiment: small-molecule microarray binders of FAK, primary screen, biochemical, 635/667 nm fluorescence, BSA, DTT (AID 1130); details: PTK2 binding, 635 nm fluorescence, higher = more signal;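 note: composite of spot emission at 667 nm and signal to noise over triplicate slides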
Sequence of Focal adhesion kinase 1 (Homo sapiens) (Q05397 whole entry, looked up): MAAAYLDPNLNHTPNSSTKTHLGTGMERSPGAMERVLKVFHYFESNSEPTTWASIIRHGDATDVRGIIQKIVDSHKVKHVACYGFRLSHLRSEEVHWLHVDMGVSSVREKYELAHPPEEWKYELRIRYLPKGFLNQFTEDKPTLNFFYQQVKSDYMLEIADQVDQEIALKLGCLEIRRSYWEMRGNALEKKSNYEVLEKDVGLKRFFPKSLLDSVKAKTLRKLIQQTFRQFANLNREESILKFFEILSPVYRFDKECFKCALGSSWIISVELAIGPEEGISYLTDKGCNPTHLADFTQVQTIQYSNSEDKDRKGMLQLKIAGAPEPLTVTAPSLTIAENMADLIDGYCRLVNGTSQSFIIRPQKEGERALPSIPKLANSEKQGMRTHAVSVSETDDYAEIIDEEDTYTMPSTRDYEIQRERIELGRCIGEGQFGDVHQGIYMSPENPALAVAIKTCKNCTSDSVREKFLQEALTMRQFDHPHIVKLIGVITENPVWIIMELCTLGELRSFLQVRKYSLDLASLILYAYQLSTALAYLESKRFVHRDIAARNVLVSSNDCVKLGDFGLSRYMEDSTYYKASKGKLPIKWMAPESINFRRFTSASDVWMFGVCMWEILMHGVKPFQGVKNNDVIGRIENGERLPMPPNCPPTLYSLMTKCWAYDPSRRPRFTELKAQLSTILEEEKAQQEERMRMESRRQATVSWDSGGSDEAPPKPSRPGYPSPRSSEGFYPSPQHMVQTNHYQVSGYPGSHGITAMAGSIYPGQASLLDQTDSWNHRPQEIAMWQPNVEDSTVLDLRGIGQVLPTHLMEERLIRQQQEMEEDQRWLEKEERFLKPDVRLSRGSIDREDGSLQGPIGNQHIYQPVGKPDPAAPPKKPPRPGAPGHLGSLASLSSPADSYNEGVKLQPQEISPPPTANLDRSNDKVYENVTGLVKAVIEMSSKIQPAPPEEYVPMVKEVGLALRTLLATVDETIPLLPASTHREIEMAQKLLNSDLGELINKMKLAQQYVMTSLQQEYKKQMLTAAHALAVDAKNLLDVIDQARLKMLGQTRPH

[4] = tested on: Fibrinogen (Alexa647-labelled); experiment: fibrinogen binders on compound microarrays, profiling panel, artefact control for SMM control-protein annotation, biochemical, small-molecule microarray, 635/667 nm fluorescence (AID 1131); details: fibrinogen-A647 binding fluorescence, higher = more signal;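 note: z-score merges 667 nm fluorescence with per-spot signal-to-noise over triplicate slides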
[5] = target: Follistatin (Homo sapiens) (UniProt P19883); experiment: follistatin binders on small-molecule microarrays, primary screen, biochemical, small-molecule microarray, 635/667 nm fluorescence (AID 1132); details: FST binding, 635 nm fluorescence, higher = more signal
Sequence of Follistatin (Homo sapiens) (P19883 whole entry, looked up): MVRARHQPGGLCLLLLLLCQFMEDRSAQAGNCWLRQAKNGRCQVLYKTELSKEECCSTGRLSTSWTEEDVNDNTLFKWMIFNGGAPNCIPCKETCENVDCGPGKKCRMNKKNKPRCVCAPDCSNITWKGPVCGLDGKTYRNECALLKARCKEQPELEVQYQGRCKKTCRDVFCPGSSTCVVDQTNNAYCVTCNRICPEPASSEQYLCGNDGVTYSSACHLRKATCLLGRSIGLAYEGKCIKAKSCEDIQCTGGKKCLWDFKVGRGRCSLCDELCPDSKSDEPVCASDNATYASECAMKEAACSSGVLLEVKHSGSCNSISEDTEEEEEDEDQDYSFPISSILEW

[6] = target: Fibroblast growth factor 2 (Homo sapiens) (UniProt P09038); experiment: FGF2 binders on small-molecule microarrays, primary screen, biochemical, small-molecule microarray, 635/667 nm fluorescence (AID 1133); details: small-molecule microarray binding, FGF2, fluorescence 635/667; higher = more signal
Sequence of Fibroblast growth factor 2 (Homo sapiens) (P09038 whole entry, looked up): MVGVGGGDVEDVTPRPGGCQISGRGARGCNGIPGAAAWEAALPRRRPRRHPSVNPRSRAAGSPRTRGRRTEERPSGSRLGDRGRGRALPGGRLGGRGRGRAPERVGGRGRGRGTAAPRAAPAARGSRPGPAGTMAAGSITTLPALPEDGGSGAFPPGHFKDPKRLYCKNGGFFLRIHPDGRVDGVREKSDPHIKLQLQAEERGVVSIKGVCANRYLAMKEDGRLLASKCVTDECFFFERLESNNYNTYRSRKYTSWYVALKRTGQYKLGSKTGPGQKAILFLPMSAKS

[7] = mitochondrial membrane potential change in A549 cells, profiling panel, cell-based, JC-1 fluorescence, basal, 24 h, 100 nL (AID 1138); details: higher = more signal;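 note: A549 lung adenocarcinoma cells under basal conditions with no added stimulus; test concentration not given here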
Lefty1 = Lefty1 binders on small-molecule microarrays, primary screen, biochemical, small-molecule microarray, 635/667 nm fluorescence (AID 1139); details: small-molecule microarray binding, fluorescence 635/667; higher = more signal
[8] = tested on: wheat germ agglutinin (Triticum aestivum), Alexa647-labelled; experiment: wheat germ agglutinin binders on compound microarrays, profiling panel, artefact control for SMM control-protein annotation, biochemical, small-molecule microarray, 635/667 nm fluorescence (AID 1140); details: WGA-A647 binding, 635 nm fluorescence, higher = more signal;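 note: score merges 667 nm feature emission with signal to noise over triplicate slides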
[9] = target: Luciferin 4-monooxygenase (Photinus pyralis) (UniProt P08659); experiment: firefly luciferase enzyme inhibitors, primary screen, biochemical, luminescence, purified enzyme, 2006 set (AID 1141); details: SteadyGlo luminescence, 30 min, higher = more signal, called active from +8 up or from −8 down;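 note: cell-free assay with purified firefly luciferase at 100 ng per well in PBS; test concentration not given here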
Sequence of Luciferin 4-monooxygenase (Photinus pyralis) (P08659 whole entry, looked up): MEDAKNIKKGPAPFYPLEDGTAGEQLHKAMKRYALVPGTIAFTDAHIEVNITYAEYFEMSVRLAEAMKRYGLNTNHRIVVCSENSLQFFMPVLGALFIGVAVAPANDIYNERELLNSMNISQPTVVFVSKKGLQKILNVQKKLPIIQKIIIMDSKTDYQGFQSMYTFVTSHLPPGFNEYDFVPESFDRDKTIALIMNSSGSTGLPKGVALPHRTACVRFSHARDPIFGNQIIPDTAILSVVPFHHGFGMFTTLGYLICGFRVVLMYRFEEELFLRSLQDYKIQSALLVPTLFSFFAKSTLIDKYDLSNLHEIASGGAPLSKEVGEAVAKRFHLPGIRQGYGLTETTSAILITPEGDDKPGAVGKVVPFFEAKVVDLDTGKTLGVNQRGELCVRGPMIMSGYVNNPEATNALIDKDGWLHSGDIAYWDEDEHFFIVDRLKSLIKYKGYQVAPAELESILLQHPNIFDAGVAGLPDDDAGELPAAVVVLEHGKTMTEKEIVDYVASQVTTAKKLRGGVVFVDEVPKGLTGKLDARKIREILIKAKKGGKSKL

[10] = tested on: Wnt5a (protein binding on small-molecule microarray); experiment: Wnt5a binders on small-molecule microarray, primary screen, biophysical, 635/667 nm fluorescence (AID 1142); details: 635 nm fluorescence, higher = more signal;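 note: fluorescence read at 667 nm with signal to noise per printed feature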
[11] = cell viability in Huh7 cells, primary screen, cytotoxicity control for HCV replication inhibitor project, CellTiter-Glo luminescence, basal, 48 h (AID 1143); details: Huh7 HCV replicon, higher = more signal, called active from +8 up or from −8 down;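 note: Huh7 hepatoma cells carrying a hepatitis C replication reporter with no stimulus; test concentration not given here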
[12] = P. aeruginosa biofilm formation inhibitors, primary screen, PAO1 strain, BacTiter-Glo luminescence, LB-PBS (AID 1144); details: 12 h, higher = more signal
[13] = CREB reporter modulators without forskolin, primary screen, cell-based, PC12, CRE-LacZ reporter, unstimulated (AID 1145); details: no forskolin, luminescence, 4.5 h, higher = more signal, called active from +8 up or from −8 down
[14] = CREB reporter modulators under forskolin, primary screen, cell-based, PC12, CRE-LacZ reporter, forskolin-stimulated (AID 1146); details: luminescence, 4.5 h, higher = more signal, called active from +8 up or from −8 down;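 note: PC12 cells with 6xCRE LacZ reporter stimulated by forskolin 10 µM; beta-galactosidase reporter signal reflecting CREB driven transcription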
[15] = target: Streptavidin (Streptomyces avidinii) (UniProt P22629); experiment: streptavidin binders on small-molecule microarray, primary screen, artefact control for SMM compound annotation, biophysical, 635/667 nm fluorescence (AID 1147); details: streptavidin binding, higher = more signal;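 note: signal reflects streptavidin binding to arrayed compounds as a control protein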
Sequence of Streptavidin (Streptomyces avidinii) (P22629 whole entry, looked up): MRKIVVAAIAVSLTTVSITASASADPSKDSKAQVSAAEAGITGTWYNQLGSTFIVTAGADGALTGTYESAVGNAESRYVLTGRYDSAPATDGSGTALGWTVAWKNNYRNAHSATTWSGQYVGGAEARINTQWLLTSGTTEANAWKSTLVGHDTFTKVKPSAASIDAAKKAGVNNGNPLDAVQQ

[16] = small-molecule binders of probe aInhba, primary screen, biochemical, small-molecule microarray, 635/667 nm fluorescence (AID 1148); details: higher = more signal;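 note: score merges 667nm spot fluorescence with signal-to-noise for antibody binding to printed compounds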
Torsin-1A (Homo sapiens) [17] = target: Torsin-1A (Homo sapiens) (UniProt O14656); experiment: torsin A binders from cell lysate, primary screen, small-molecule microarray, wild-type, 635/667 nm (AID 1149); details: COS7 hTOR1A-WT lysate, 635 nm fluorescence, higher = more signal
Sequence of Torsin-1A (Homo sapiens) (O14656 whole entry, looked up): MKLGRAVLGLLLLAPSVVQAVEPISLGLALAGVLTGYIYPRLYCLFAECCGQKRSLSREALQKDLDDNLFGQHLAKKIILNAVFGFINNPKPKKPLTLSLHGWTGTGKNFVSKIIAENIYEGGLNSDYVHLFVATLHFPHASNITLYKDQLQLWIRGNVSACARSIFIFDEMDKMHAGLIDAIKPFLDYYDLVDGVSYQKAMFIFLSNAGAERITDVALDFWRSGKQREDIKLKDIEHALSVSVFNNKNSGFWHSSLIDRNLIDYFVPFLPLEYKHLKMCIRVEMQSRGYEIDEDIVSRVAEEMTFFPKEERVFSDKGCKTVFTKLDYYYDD

Torsin-1A (Homo sapiens) [18] = target: Torsin-1A (Homo sapiens) (UniProt O14656); experiment: small-molecule binders of mutant TOR1A in lysate, primary screen, cell lysate, small-molecule microarray, COS7 lysate, 635/667 nm fluorescence (AID 1150); details: COS7 hTOR1A mutant lysate, 635 nm fluorescence, higher = more signal;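 note: score pools 667 nm emission and signal to noise measuring lysate protein binding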
[19] = tested on: Sonic hedgehog protein (Shh); experiment: small-molecule binders of Shh protein, primary screen, biochemical, small-molecule microarray, 635/667 nm fluorescence (AID 1151); details: small-molecule microarray binding, 635 nm fluorescence; higher = more signal;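 note: Shh protein binding to compounds spotted on small-molecule microarray slides; score combines spot fluorescence intensity with signal-to-noise across triplicate slides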

SMILES: CCN(CC)c1ccc(N2CC=CC34O[C@@H]5/C=C\CCC(C)OC(=O)C5[C@H]3C(=O)N(C(CO)C(C)C)[C@@H]4C2=O)cc1 (stereo not given in full)
- composite z-score [1]: -0.264
- composite z-score [2]: -0.651
- composite z-score [3]: 0.174
- composite z-score [4]: -0.4
- composite z-score [5]: -0.452
- composite z-score [6]: 0.0509
- z-score [7]: 0.93
- composite z-score (Lefty1): -0.674
- composite z-score [8]: -0.558
- z-score [9]: -1.09 (inactive)
- composite z-score [10]: -0.443
- z-score [11]: -0.122 (inactive)
- z-score [12]: 0.805 (inactive)
- z-score [13]: 0.337 (inactive)
- z-score [14]: 0.199 (inactive)
- composite z-score [15]: -0.826
- composite z-score [16]: -0.108
- composite z-score (Torsin-1A (Homo sapiens) [17]): -0.918
- composite z-score (Torsin-1A (Homo sapiens) [18]): -1.32
- composite z-score [19]: 0.661

SMILES: C=CCOC(=O)[C@H]1[C@@H]2C(=O)O[C@@H](c3ccccc3)[C@@H](c3ccccc3)N2[C@@H](c2ccc(OCCOC(=O)[C@H]3C[C@H]4C(=O)N[C@@H](CC(C)C)C(=O)N4[C@H]3c3ccc(O)cc3)cc2)[C@]12C(=O)Nc1ccc(I)cc12
- composite z-score [1]: 0.756
- composite z-score [2]: 0.937
- composite z-score [3]: 0.798
- composite z-score [4]: 0.839
- composite z-score [5]: 1.19
- composite z-score [6]: 1.55
- z-score [7]: -1.29
- composite z-score (Lefty1): 1.54
- composite z-score [8]: 0.739
- z-score [9]: -2.02 (inactive)
- composite z-score [10]: 0.931
- z-score [11]: -0.289 (inactive)
- z-score [12]: -0.829 (inactive)
- z-score [13]: -0.122 (inactive)
- z-score [14]: 0.535 (inactive)
- composite z-score [15]: 0.335
- composite z-score [16]: -0.0695
- composite z-score (Torsin-1A (Homo sapiens) [17]): 1.45
- composite z-score (Torsin-1A (Homo sapiens) [18]): 1.45
- composite z-score [19]: 2.31

SMILES: COc1ccc(C(=O)Nc2ccc(CN3C(=O)[C@@]4(O[C@@H](CC(=O)N5CCC[C@H]5CO)[C@H]([Si](C)(C)c5ccc(OC)cc5)[C@H]4C)c4ccccc43)cc2)cc1
- composite z-score [1]: -0.271
- composite z-score [2]: 1.2
- composite z-score [3]: 1.02
- composite z-score [4]: 0.655
- composite z-score [5]: 1.33
- composite z-score [6]: 1.68
- z-score [7]: 3.25
- composite z-score (Lefty1): 1.21
- composite z-score [8]: 0.763
- z-score [9]: -2.38 (inactive)
- composite z-score [10]: 0.553
- z-score [11]: -1.38 (inactive)
- z-score [12]: -1.34 (inactive)
- z-score [13]: 1.88 (inactive)
- z-score [14]: -0.0184 (inactive)
- composite z-score [15]: 0.648
- composite z-score [16]: 0.0074
- composite z-score (Torsin-1A (Homo sapiens) [17]): 0.826
- composite z-score (Torsin-1A (Homo sapiens) [18]): 0.797
- composite z-score [19]: 1.66

SMILES: C=CCOC(=O)[C@@H]1[C@H]2C(=O)O[C@H](c3ccccc3)[C@H](c3ccccc3)N2[C@H](c2ccc(OCCOC(=O)[C@@H]3C[C@@H]4C(=O)N[C@@H](CCCCN(C)C)C(=O)N4[C@@H]3c3ccc(O)cc3)cc2)[C@@]12C(=O)Nc1ccc(I)cc12
- composite z-score [1]: 1.13
- composite z-score [2]: 0.799
- composite z-score [3]: 0.338
- composite z-score [4]: 0.177
- composite z-score [5]: 1.2
- composite z-score [6]: 1.34
- z-score [7]: -1.78
- composite z-score (Lefty1): 0.844
- composite z-score [8]: 0.542
- z-score [9]: -2.62 (inactive)
- composite z-score [10]: 0.312
- z-score [11]: -0.768 (inactive)
- z-score [12]: -0.975 (inactive)
- z-score [13]: -0.675 (inactive)
- z-score [14]: 0.595 (inactive)
- composite z-score [15]: 0.321
- composite z-score [16]: 0.0649
- composite z-score (Torsin-1A (Homo sapiens) [17]): 0.724
- composite z-score (Torsin-1A (Homo sapiens) [18]): 1.84
- composite z-score [19]: 1.74

SMILES: COc1ccc(CCN2C(=O)[C@@]3(Cc4ccccc42)c2ccccc2C(=O)N(Cc2ccccc2C(F)(F)F)[C@H]3c2ccc(CO)cc2)cc1
- composite z-score [1]: 0.752
- composite z-score [2]: -0.175
- composite z-score [3]: -0.324
- composite z-score [4]: 0.732
- composite z-score [5]: 1.12
- composite z-score [6]: 0.83
- z-score [7]: -0.963
- composite z-score (Lefty1): 0.541
- composite z-score [8]: 0.461
- z-score [9]: 0.642 (inactive)
- composite z-score [10]: 0.268
- z-score [11]: -4.12 (inactive)
- z-score [12]: -1.41 (inactive)
- z-score [13]: -0.554 (inactive)
- z-score [14]: -0.361 (inactive)
- composite z-score [15]: -0.228
- composite z-score [16]: -0.208
- composite z-score (Torsin-1A (Homo sapiens) [17]): 0.208
- composite z-score (Torsin-1A (Homo sapiens) [18]): 0.087
- composite z-score [19]: 1.9

Reference: PubChem BioAssay
